Test results from PubChem BioAssay AID540335 (Broad Institute, 2011).
The campaign covered roughly 1,300 compounds. About 270 (21%) were called active. A selection follows. Measured potencies and affinities stand elsewhere. Values without a mark were called inactive.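 How the source made its calls: active means dose-dependent rise or fall in viability, either side of zero, with half-maximal concentration at or below a set limit; inconclusive means flat curve at 30 to 70% viability loss, or poor fit; inactive means flat within 30% either way, or potency beyond limit.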

Experiment: A375 melanoma cell viability reduction, dose response, counter-screen for MITF modulator project, cherry-pick samples, set 2 (AID 540335);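 further: A375 human melanoma cells which do not depend on MITF; 0% = median of neutral control wells and 100% = double that signal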
Settings: CellTiter-Glo ATP luminescence, 24 h; series mostly up to 35 µM; activity change, negative = decreased viability: at the top concentration

Compound	activity change, negative = decreased viability [%]
CCn1c(=O)c([N+](=O)[O-])c(Cl)c2ccccc21	5.11
COc1ccc(C(=O)/C=C/C(=O)N(CC(=O)NC2CCCCC2)Cc2cccs2)c(O)c1	-2.13
Cc1cnc(NC(=O)c2nn(C)cc2[N+](=O)[O-])s1	0.417
Cn1cc(C(=O)N/N=C/c2c(O)ccc3ccccc23)ccc1=O	-38.1
O=C(CSCC(=O)Nc1ccccc1)N/N=C/c1c(O)ccc2ccccc12	-31.7
CCc1ccccc1NC(=O)CN(C)C(=O)Cn1ncc(Cl)c(Cl)c1=O	80.5
COC(=O)c1ccc2c(c1O)C(=O)c1ccccc1C2=O	-37.2
CC(=O)N(C)C1=C(N2CCOCC2)C(=O)c2ccccc2C1=O	-38
CCN(CC)CCNC(=O)c1ccc(NC(=O)c2cn(-c3ccccc3)nc2-c2cccs2)cc1	-38.3
CCS(=O)(=O)c1ccc(N=Nc2ccc(O)c3ncccc23)c(OC)c1	-34
O=[N+]([O-])c1ccc(-n2nnnc2-c2ccccc2)c([N+](=O)[O-])c1	2.45
CCN1CCN(c2ccc(S(=O)(=O)N3CCCCC3)cc2NC(=O)/C=C/c2ccc([N+](=O)[O-])cc2)CC1	-9.5
CCN1CCN(c2ccc(S(=O)(=O)N3CCCCC3)cc2NC(=O)/C=C/c2cccc(OC)c2OC)CC1	-14.7
O=C(N/N=C/c1ccc([N+](=O)[O-])s1)C(O)c1ccccc1 (configuration not stated)	-11.8
CC(/C=N/NC(=O)c1cc(-c2ccncc2)nc2ccccc12)=C\c1ccco1	14.4
CN1CCN(C2=C(NS(=O)(=O)c3ccccc3)C(=O)c3ccccc3C2=O)CC1	-10
O=C1C(Nc2ccccc2)=C(N2CCCCC2)C(=O)c2ccccc21	-22.7
CCN1c2ccccc2NC2C1C(C(C)=O)C(=O)N2c1ccc(Cl)cc1 (configuration not stated)	-2.02
COC1=C(Nc2ccccc2)C(=O)c2ccccc2C1=O	-20.6
COC1=C(Nc2ccc(O)cc2)C(=O)c2ccccc2C1=O	-34.3
CCNC1=C(Cl)C(=O)c2ccccc2C1=O	-23.1
C=CCNC1=C(Cl)C(=O)c2ccccc2C1=O	-14.5
O=C(NC1=C(Nc2ccc(Cl)cc2)C(=O)c2ccccc2C1=O)c1ccccc1	-34.3

Compound	activity change, negative = decreased viability [%]
CCc1ccc(NC2=CC(=O)C(=O)c3ccccc32)cc1	-32.6
COc1ccc(C(=O)/C=C/C(=O)N(CC(=O)NC2CCCCC2)CC2CCCO2)c(O)c1 (configuration not stated)	-33.5
CC1=NNC(=O)/C1=C\c1cn(-c2ccccc2)nc1-c1ccc(F)cc1	-11.5
Cc1ccc(-c2c[n+](Cc3ccc(Cl)c(Cl)c3)c3n2CCC3)cc1	-14.8
COc1cc(/C=C/C(=O)c2ccc3c(c2)OCCO3)cc(Br)c1OCC(=O)N(C)C	107
O=C(/C=C\c1ccccc1)NCC(=O)N/N=C/c1ccc(O)cc1O	-16.7
CC1CCN(CC(CS(=O)(=O)c2ccc([N+](=O)[O-])cc2)N2CCC(C)CC2)CC1 (configuration not stated)	5.07
CCc1ccc(-c2cc(C(=O)Nn3cnnc3)c3ccccc3n2)cc1	-19.7
Cc1cc(C)cc(NC(=O)c2ccc([N+](=O)[O-])o2)c1	-28
O=C(CS(=O)c1ccc(C(F)(F)F)cc1[N+](=O)[O-])Oc1ccccc1 (configuration not stated)	0.077
Cc1ccccc1-c1nc(CN2CCC(C(=O)NCCCN3CCCC(C)C3)CC2)c(C)o1 (configuration not stated)	-2.83
Cc1cc(C)c2c(N)c(C(=O)N/N=C/c3ccccc3)sc2n1	12.6
Cc1cc(C)c2nc3nc(C)cc(C)c3c(N)c2c1	-9.13
Cc1oc(-c2ccc(Cl)cc2)nc1CN1CCC(C(=O)NCCCN2CCCC(C)C2)CC1 (configuration not stated)	-19.6
FC(F)(F)c1cc(CCN2CCNC[C@@H]2Cc2ccccc2)cc(C(F)(F)F)c1	-94.9
O=C(N/N=C\c1ccc([N+](=O)[O-])s1)c1cncc(Br)c1	-26.1
C#CCCc1ccccc1/C=[N+](/C)[O-]	3.43
N#C/C(=C(/O)c1ccc([N+](=O)[O-])o1)c1nc2ccccc2[nH]1	-27.3
O=C(COc1ccc2c(c1)CCC2)N1CCc2ccccc21	8.68
O=C(CCl)N1c2ccccc2SCC1c1ccccc1 (configuration not stated)	-37
O=C(Cn1ncc(Cl)c(Cl)c1=O)N1CCOCC1	38.5
CC(=O)Nc1ccc(S(=O)(=O)NC2=C(N3CCN(C)CC3)C(=O)c3ccccc3C2=O)cc1	-33.5
O=C(Nc1cnc2ccccn2c1=O)c1ccc(F)cc1	4.12

Compound	activity change, negative = decreased viability [%]
CN(C)c1nc(C=C(C#N)C#N)c(Cl)n1-c1ccc(F)cc1	-10.1
O=[N+]([O-])c1ccc(/C=N/n2cnc3ccccc32)s1	-23.5
CC1CCCC(NC(=O)NC(=O)CCl)C1C (configuration not stated)	-12.3
Cc1ccc(NC(=O)Cn2ncc(Cl)c(Cl)c2=O)cc1S(=O)(=O)N1CCCCC1	-14.3
Cc1cc(Br)ccc1NC(=O)CNC(=O)Cn1ncc(Cl)c(Cl)c1=O	-5.62
Cn1nnnc1Sc1ncnc2scc(-c3ccc(C#N)cc3)c12	29.3
CCN1c2ccccc2NC2N=C(OC)C(c3ccccc3)C21 (configuration not stated)	-35.9
COCCN(CC(=O)NC1CCCCC1)C(=O)/C=C/C(=O)c1ccc(OC)cc1O	10.5
Cc1ccc(-c2c[n+](Cc3ccc(Cl)cc3)c3n2CCC3)cc1	-3.64
Cc1[nH]c2ccccc2c1C(=O)CCl	-3.71
CC(C)C(CCNC1CCN(C)CC1)c1ccc(Cl)cc1 (configuration not stated)	-4.07
CCN1CCN(C2=C(NS(=O)(=O)c3ccc(Br)cc3)C(=O)c3ccccc3C2=O)CC1	-15.8
CC1CCC(C(C)C)C(OC(=O)C[n+]2cc(-c3ccc(Cl)cc3)n3c2CCCCC3)C1 (configuration not stated)	-67.3
O=C(O)c1cccc(NC(=S)N/N=C/c2ccccn2)c1	-11.9
Cc1ccc(C(=O)c2no[n+]([O-])c2C(=O)c2ccc(C)cc2)cc1	-8.72
COc1ccc(C(=O)/C=C/C(=O)N(CC(=O)NC2CCCCC2)Cc2ccccc2)c(O)c1	-10.6
O=C(Nc1ccc(Cl)c(S(=O)(=O)N2CCOCC2)c1)c1ccc(OCC2CCCO2)cc1 (configuration not stated)	-37.8
O=C(Nc1ccccc1N1CCOCC1)c1ccc([N+](=O)[O-])s1	-14.6
O=C(Nc1nc(-c2ccccn2)cs1)c1ccc(F)c(S(=O)(=O)N2CCOCC2)c1	-27.2
COc1ccc(/C=C2\SC(=O)N(CCCC(=O)Nc3cc(Cl)ccc3C(=O)O)C2=O)cc1	10.5
Cn1cccc1-c1cc(C(=O)N/N=C/c2cc(Br)ccc2O)[nH]n1	-30
